Experimental data as given in PubChem BioAssay AID2417 (National Center for Advancing Translational Sciences (NCATS), 2010).
Out of some 140,000 compounds screened, about 4,300 (3.1%) were called active. Not shown: some 21% with an inconclusive outcome.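 How the source made its calls: active means readout at or below -70, meaning at least 70% loss of cells showing the perinucleolar compartment, a nuclear body marking cancer cells; inconclusive means readout between -30 and a set limit; inactive means the rest.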 The list comes from a sample in which actives are over-represented; it also holds similar structures and randomly drawn compounds.

Test: High Content Assay for Compounds that inhibit the Assembly of the Perinucleolar Compartment;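 further: plate controls were DMSO wells for no effect and camptothecin positive control wells for full effect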
Settings: PC3M PTB-GFP, PNC prevalence imaging, 16 h; at 10 µM; hits give low values
How it was run: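 PC3M cells stably expressing PTB-GFP, 750–1000 cells/well, treated 16 h at 37 °C with compound (23 nl of library stock), in duplicate. After paraformaldehyde fixation and Hoechst stain, imaged at 20x; PNC prevalence scored by image analysis.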

| SMILES | activity change (PNC), negative = inhibition |
| --- | --- |
| CCOC(=O)C1C(=O)NCC1c1ccccc1 (configuration not stated) | -16.9% (inactive) |
| CCOC(=O)/C=C/C(=O)OCC(=O)NC(c1ccccc1)c1ccccc1 | -28.2% (inactive) |
| CCCC(NC(=O)c1ccco1)c1nc2ccccc2[nH]1 (configuration not stated) | 16.4% (inactive) |
| CCOc1cc(/C=N/NC(=O)OC)ccc1OCCSc1ccc(Cl)cc1 | 45.6% (inactive) |
| COc1ccccc1N1CCN(CC(=O)NC(=O)NCc2ccco2)CC1 | -19.8% (inactive) |
| COc1ccccc1N1CCN(C(=O)C(=O)N/N=C/c2ccccc2F)CC1 | -114% (active) |
| O=C(NC(=O)N1CCOCC1)c1ccccc1 | 6.63% (inactive) |
| Cn1ncc2c(NNC(=O)Cc3cccc4ccccc34)ncnc21 | -13.1% (inactive) |
| Cc1nnc(NC(=O)/C=C/c2ccco2)s1 | -22.5% (inactive) |
| COC(=O)c1ccc(CSc2ccc3nnc(-c4ccccc4)n3n2)o1 | -97.8% (active) |
| CC(=O)c1ccc(NC(=O)Nc2ccc([N+](=O)[O-])cc2C)cc1 | -13% (inactive) |
| Cn1nnnc1SCC(=O)N1CCN(Cc2ccccc2)CC1 | 29.1% (inactive) |
| CSCCC(Nc1ccc(S(=O)(=O)N2CCOCC2)cc1[N+](=O)[O-])C(=O)OCC(=O)N(C(C)C)C(C)C (configuration not stated) | -25.5% (inactive) |
| COc1ccc(-n2c(C)cc(C(=O)COC(=O)c3cc(OC)c(OC)cc3NC(=O)c3cccs3)c2C)cc1 | 173% (inactive) |
| CCCCOc1ccc(Cl)cc1CSc1nncn1N | -89.7% (active) |
| COc1ccc(C/C(C)=N/NC(=O)c2cc(C)oc2C)cc1 | 15.4% (inactive) |
| CCN(CC)CCNC(=O)Cn1cnc2sc(C)c(S(=O)(=O)N3CCOCC3)c2c1=O | -100% (active) |
| O=S(=O)(NCCc1ccncc1)c1ccccc1 | 50.6% (inactive) |
| CCCc1[nH]nc2c1C(C1CC=CCC1)C(C#N)=C(N)O2 (configuration not stated) | 26.7% (inactive) |
| COc1ccc(NC(=O)c2ccccc2[N+](=O)[O-])cc1OC | 40.9% (inactive) |
| N/C(=N\OC(=O)CC1CCCCC1)c1ccccc1 | -25.3% (inactive) |

| SMILES | activity change (PNC), negative = inhibition |
| --- | --- |
| C=CCn1c(SCC(=O)c2ccc(Br)cc2)nnc1C(C)NC(=O)Cc1ccc(OC)cc1 (configuration not stated) | 11.4% (inactive) |
| N#CC1=C(N)Oc2c(sc3ccccc23)C1c1ccco1 (configuration not stated) | -91.1% (active) |
| COCCOC(=O)C1=C(C)NC(=O)CC1c1cc2c(cc1Br)OCO2 (configuration not stated) | 63.3% (inactive) |
| CO/N=C(\N)c1ccc([N+](=O)[O-])cc1 | 28.8% (inactive) |
| CCC1=NN(C(=O)Cc2ccc([N+](=O)[O-])cc2)C(O)(c2ccc(Br)cc2)C1 (configuration not stated) | 99.6% (inactive) |
| O=C(COc1ccc2oc3c(c2c1)CCCC3)Nc1ccccn1 | -26.2% (inactive) |
| COc1cc(NC(=S)NNC(=O)CC(C)C)c(OC)cc1Cl | 20.5% (inactive) |
| CCOC(=O)CNC(=O)CSc1nnnn1-c1cc(C)ccc1C | -8.66% (inactive) |
| CCOc1ccc(NCCC(=O)c2ccc3c(c2)OCO3)cc1 | 23% (inactive) |
| O=C1CCCc2nn(-c3ccccc3)nc21 | -100% (active) |
| Cc1cc(=O)oc2ccc(OCC(=O)O)cc12 | 55.8% (inactive) |
| CCCCOC(=O)Nc1nccs1 | 243% (inactive) |
| CCCCc1cc2c(s1)CCCC/C2=N/O | 0.0645% (inactive) |
| Cc1ccc(C(=O)c2c(NC(=O)c3ccncc3)sc3c2CCCC3)cc1 | -86.2% (active) |
| Cc1ccc(NC(=O)NC(=O)N(C2CCCCC2)S(=O)(=O)c2ccccc2)cc1 | 8.69% (inactive) |
| Cc1ccc(-c2nc(CS(=O)CC(=O)NC3CCCC3)c(C)o2)cc1 (configuration not stated) | -106% (active) |
| COc1ccc(S(=O)(=O)N2CCC(C(=O)N3CCc4ccccc4C3)CC2)cc1OC | -84.1% (active) |
| O=C(Cc1ccccc1)Nc1cccc(C(=O)N/N=C/c2ccco2)c1 | -20.1% (inactive) |
| O=C(Nn1c(-c2ccccc2)nc2ccccc2c1=O)c1ccc([N+](=O)[O-])cc1 | 38.7% (inactive) |
| CC(=O)N/C(=C/c1ccc(OC(F)F)cc1)C(=O)O | -25.2% (inactive) |
| COc1ccccc1N1CCN(CCCCOc2ccc(F)cc2)CC1 | 11% (inactive) |

| SMILES | activity change (PNC), negative = inhibition |
| --- | --- |
| O=C(CCc1nc2ccccc2c(=O)[nH]1)OCC(=O)c1cccc(Cl)c1 | 9.28% (inactive) |
| CCNC(=O)NC(=O)C(C)OC(=O)C1CCN(S(=O)(=O)c2ccccc2F)CC1 (configuration not stated) | -28.8% (inactive) |
| Cc1cc(O)ccc1NC1=CC(=O)CC(C)(C)C1 | -15.4% (inactive) |
| CCOC(=O)CC(NC(=O)C1c2ccccc2Oc2ccccc21)c1ccc(C)cc1 (configuration not stated) | -19.2% (inactive) |
| O=C(/C=C/c1cccc([N+](=O)[O-])c1)NCCSCc1ccco1 | -113% (active) |
| O=C1NC(c2ccccc2)=NC1(Nc1ccccn1)C(F)(F)F (configuration not stated) | 23.3% (inactive) |
| CC(c1ccccn1)N(CCN(C)C)C(=S)Nc1ccccc1F (configuration not stated) | -111% (active) |
| CC(Sc1nnc2c(n1)C1CCC2(C)C1(C)C)C(=O)Nc1ccccc1 (configuration not stated) | 11.5% (inactive) |
| Cc1cccc(CC(=O)Nc2c3c(nn2-c2cccc(Cl)c2)CS(=O)C3)c1 (configuration not stated) | -2.34% (inactive) |
| O=C(CSc1nc(-c2ccccc2)cs1)Nc1cccc([N+](=O)[O-])c1 | 126% (inactive) |
| Cc1ccc(C)c(S(=O)(=O)N2CC(=O)Nc3ccccc32)c1 | -86.7% (active) |
| O=C(c1ccc(Cl)c(Cl)c1)N1CCCC1 | 50.1% (inactive) |
| COc1ccc(OCC(=O)Nc2nnc(-c3ccco3)s2)cc1 | -113% (active) |
| Cc1ccc(C2=NN(C(=O)CSc3nc(N)cc(N)n3)C(c3ccco3)C2)cc1 (configuration not stated) | -113% (active) |
| COc1ccc(-c2ccc(Nc3ccc(S(=O)(=O)N4CCCC4)cc3)nn2)cc1OC | 7.04% (inactive) |
| CCOC(=O)Nc1sc(C(=O)N(C)C)c(C)c1C(=O)OCC | 10.4% (inactive) |
| C=CCNC(=S)NNC(=O)c1ccc(Br)o1 | -23.4% (inactive) |
| CCOC(=O)C1=C(C)NC(=O)NC1c1ccccc1 (configuration not stated) | 2.37% (inactive) |
| Cc1ccc(NC(=O)c2cccs2)cc1S(=O)(=O)N(C)C | 22.8% (inactive) |
| COc1cc(NC(=O)c2cc([N+](=O)[O-])ccc2Br)ccc1NC(=O)c1ccco1 | 38.2% (inactive) |
